The whole screen tested about 85,000 compounds, of which about 35 (0.04%) were called active.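 How the source made its calls: active means viability drop by adding the cancer drug above about 55%, with treated viability meeting a 40% cutoff (limit read from the data); inactive means the rest, inconclusive results apart.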 The entries come from a sample that favours actives as a whole.
Assay: MRP1 drug-resistance reversers in H69AR cells – cell-based, doxorubicin co-treatment, primary screen (AID 602);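 on differential viability (reversal): larger differential means the compound sensitizes cells more to doxorubicin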
Settings: CellTiter-Glo, 72 h, at 10 µM; for differential viability (reversal): stronger effect = higher value
[1] = H69AR cells + 2 uM doxorubicin, measured here: viability with 2 uM doxorubicin, stronger effect = lower value
[2] = H69AR cells, measured here: cytotoxicity without doxorubicin

Compound	differential viability (reversal) (H69AR cells + 2 uM doxorubicin)	viability [1] [%]	viability [2] [%]
COc1ccc(CC(NC(C)=O)C(=O)N2CCN(C(=O)Nc3cccc(Cl)c3)CC2)cc1OC (stereo not given)	6.8% (inactive)	85	91.8
CCOC(=O)CSc1nc2ccc(C)cc2[nH]1	2.1% (inactive)	87.3	89.4
Cc1ccc(-n2c(=O)c(C#N)cc3c(=O)n4ccccc4nc32)cc1C	-12.1% (inactive)	87.2	75.1
CC(C)C(=O)NC(NC(=S)NC1CCS(=O)(=O)C1)C(Cl)(Cl)Cl (stereo not given)	6.22% (inactive)	95.7	102
COc1ccc(Cl)cc1C(=O)NCc1cn(C)nc1C	5.94% (inactive)	80.2	86.1
Cc1cccc(OCCCC(=O)Nc2ccc(S(=O)(=O)N3CCCC3)cc2)c1	6.98% (inactive)	82.2	89.2
CC1=CC(C)(C)Nc2ccc(OC(=O)C(Cc3ccccc3)N3C(=O)C4CCCCC4C3=O)cc21 (stereo not given)	11.8% (inactive)	68.5	80.3
CCN(CC)S(=O)(=O)c1cc([N+](=O)[O-])ccc1NNC(=O)Nc1ccccc1	0.11% (inactive)	89.8	89.9
COc1ccccc1C(c1nnnn1C(C)(C)C)N1CCN(Cc2ccccc2)CC1 (stereo not given)	9.02% (inactive)	76.2	85.2
Cc1nc2ccccc2n1C(=O)N1CCOCC1	-2.57% (inactive)	85.1	82.5
Cc1cccc(N2CCN(C(c3ccc(N(C)C)cc3)c3nnnn3C(C)(C)C)CC2)c1C (stereo not given)	2.35% (inactive)	81	83.3
COc1ccc(-c2cc(C(=O)NCc3ccco3)no2)cc1OC	7.53% (inactive)	92.6	100
COC(=O)C1=C(C(=O)OC)C2(OC1c1ccc(Br)cc1)C(=O)c1ccccc1C2=O (stereo not given)	12.1% (inactive)	94	106
Cc1nnc(SCC(=O)NC2CCCC2)s1	7.72% (inactive)	107	115
CCN(CC)CCn1c(=S)[nH]c2ncccc2c1=O	12.4% (inactive)	88.8	101
O=S(=O)(N1CCCCC1)N1CCNCC1	-0.65% (inactive)	101	100
O=C(c1cccc(F)c1)N1CCC(O)(c2cccnc2)CC1	5.21% (inactive)	82.9	88.1
Cc1nnc(NC(=O)CCCOc2ccccc2)s1	12.8% (inactive)	80.9	93.7
CC(C)=C1SC(N2CCN(c3cccc(C)c3)CC2)=NC1=O	15.1% (inactive)	81.8	96.9
Cc1cc(C)n(-c2nnc(C)n2NC(=O)c2cccc(Cl)c2)n1	-4.55% (inactive)	92.7	88.1
CC(=O)Nc1ccc(N2C(=O)CCC2=O)cc1C	-10.5% (inactive)	86.7	76.2
Cn1ccs/c1=N\S(=O)(=O)c1ccc(C(C)(C)C)cc1	11.8% (inactive)	77.6	89.4
Cc1cc2nc(C)n(CCCNC(=O)Nc3ccccc3)c2cc1C	7.8% (inactive)	83.9	91.7
CCOc1cc(C(=O)Nc2c(C)ccc3nsnc23)cc(OCC)c1OCC	-5.65% (inactive)	84	78.3
CCCCC(C(=O)OCC(=O)c1ccc(OC)cc1)N1C(=O)c2ccccc2C1=O (stereo not given)	-8.79% (inactive)	104	95

Compound	differential viability (reversal) (H69AR cells + 2 uM doxorubicin)	viability [1] [%]	viability [2] [%]
COc1ccc(C2CC(=O)n3c(nc4ccccc43)S2)cc1OC (stereo not given)	4.1% (inactive)	111	115
O=C(CN1CCCCCC1)N1c2ccccc2Sc2ccc(C(F)(F)F)cc21	-13.5% (inactive)	50.3	36.8
COc1cccc(OCc2cc(/C=N/NC(=O)c3nc(Cl)c(Cl)c(N)c3Cl)ccc2OC)c1	-32.4% (inactive)	52.1	19.7
CCN1C(=O)/C(=C2/Sc3ccc(OC)cc3N2C)SC1=Nc1ccc(C)cc1	-4.5% (inactive)	70.6	66.1
CC1(C)CCc2nc(SCc3ccccc3)c(C#N)cc2C1	3.69% (inactive)	77.7	81.4
CCn1nccc1C(=O)Nc1ccc(Cl)c(Cl)c1	8.65% (inactive)	68.4	77
COc1c(F)c(F)c(C(=O)O)c(Nc2ccccc2C)c1F	3.75% (inactive)	94.8	98.5
Cc1cccc(S(=O)(=O)CC(=O)Nc2nc(-c3ccccc3)cs2)c1	12.9% (inactive)	86.8	99.7
COc1ccc(-c2cc(C(F)(F)F)nc(NCc3cccnc3)n2)cc1	1.23% (inactive)	91.7	92.9
CCn1nccc1C(=O)Nc1ccc(S(=O)(=O)NC23CC4CC(CC(C4)C2)C3)cc1	-7.56% (inactive)	84	76.5
Cc1nnc(NCCO)c2ccccc12	7.47% (inactive)	82.3	89.8
CO/N=C(/CS(=O)(=O)c1ccc(Br)cc1)c1ccc(OC)cc1	-26.9% (inactive)	58.3	31.4
CCOc1cccc(C(=O)Nc2nnc(-c3cccs3)s2)c1	-41.2% (inactive)	103	62.1
CCc1ccc2c(c1)C1(NN=C(c3ccccc3)S1)C(=O)N2 (stereo not given)	-18.7% (inactive)	34	15.2
COc1ccc(C(=O)Nc2nc(-c3ccc(S(=O)(=O)N4CCOCC4)cc3)cs2)cc1	-4.07% (inactive)	62.1	58
Cc1ccc(OCc2nnc(NC(=O)OCC(C)C)s2)cc1	9.33% (inactive)	92.3	102
O=C(Nc1ccc(Cl)cc1)c1cc2nc(C3CC3)cc(C(F)(F)F)n2n1	10.2% (inactive)	69.3	79.5
Cc1[nH]n(-c2cccc(Cl)c2)c(=O)c1/C=N/n1c(C)nc2ccccc2c1=O	-32.9% (inactive)	62	29.1
COCCn1c(=S)[nH]c2cc(C(=O)NCCc3ccc(OC)c(OC)c3)ccc2c1=O	2.26% (inactive)	75.8	78.1
O=c1c2ccccc2nc2n1C1(CCCCC1)Cc1ccccc1-2	-4.43% (inactive)	88.2	83.7
CCCOn1c(-n2nc(C)cc2C)nc2ccccc2c1=O	4.29% (inactive)	89.5	93.8
Cc1ccc(S(=O)(=O)NCC(=O)N2CCN(c3ccccn3)CC2)cc1	14.2% (inactive)	87.1	101
Cc1ccc(NC(=O)Nc2ccc3oc(C)nc3c2)cc1	-17% (inactive)	91.5	74.5
CC(=O)c1ccc2c(c1)c1ccccc1n2CC(C)C	-0.04% (inactive)	73.3	73.2
CC1CCN(S(=O)(=O)c2ccc(S(=O)(=O)NCc3ccco3)cc2)CC1	-17.8% (inactive)	93.1	75.4
